Our source for the outcome, viability change, negative = cytotoxic and activity change, negative = cytotoxicity values is PubChem BioAssay (Tox21).

Results filed as inconclusive are left out. Values without a mark were called inactive. Activity calls are given as the source filed them. Unless noted, calls follow the shape of the full dose curve.
% is scaled to controls: 0 for no effect and ±100 for the full control effect.

The first assay is described as follows: qHTS assay for small molecule agonists of the antioxidant response element (ARE) signaling pathway - cell viability counter screen (AID 743203). Also: nearly all actives have a fitted effect of over 55% in size. Particulars: ARE-bla HepG2 viability, CellTiter-Glo luminescence, 16 h; series mostly up to 73.3 µM. In outline: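 Cytotoxicity was tested in parallel with the ARE reporter screen. ARE-bla HepG2 cells were exposed to compounds for 16 hrs, and viability was taken from CellTiter-Glo luminescence.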
On the technique in general: qHTS replaces the single test concentration by a dilution series.
Turning to `O=Cc1cccc(Br)c1`, the call was inactive.

Regarding `CN1[C@@H]2CC[C@H]1CC(OC(=O)C(O)c1ccccc1)C2` (stereo partly drawn), the result was inactive.

`CCCCCCCCN1CCCC1=O`: the result was inactive.

As for `CC[N+](C)(CC)CCOC(=O)C1c2ccccc2Oc2ccccc21`, the compound was classed as inactive.

With `CCOC(=O)OC(C)OC1=C(C(=O)Nc2ccccn2)N(C)S(=O)(=O)c2ccccc21` (stereo not drawn), the compound was classed as inactive.

As for `CC(=O)NC(=O)c1ccccc1O`, the result was inactive.

For `CCCCCCCC1CCCC1=O` (stereo not drawn), the call was inactive.

Turning to `[Ca+2]`, the compound was classed as inactive.

For `CC(CO)(CO)[N+](=O)[O-]`, the compound was called inactive.

For `CCCc1ncc(C[n+]2ccccc2C)c(N)n1`, the compound was called inactive.

Regarding `CN1CC(=O)N/C1=N/C(=O)Nc1cccc(Cl)c1`, the call was inactive.

For the compound `CC(C)(C)C(=O)Oc1ccc(S(=O)(=O)Nc2ccccc2C(=O)NCC(=O)O)cc1`, the result was inactive.

For `Cc1ccc(-c2ncc(Cl)cc2-c2ccc(S(C)(=O)=O)cc2)cn1`, the compound was classed as inactive.

Take `CCCCN1C=CN(C)C1`: the compound was classed as inactive.

For `NC(CCC(=O)O)C(=O)O` (stereo not drawn), the outcome was inactive.

Take `CC(CC=O)CC(C)(C)C` (stereo not drawn): the call was inactive.

For `C[N+]1(C)[C@@H]2CC(OC(=O)[C@H](CO)c3ccccc3)C[C@H]1[C@@H]1O[C@@H]12` (stereo partly drawn), the call was inactive.

Take `CC(=O)c1ccc2ccccc2c1`: the result was inactive.

`CCCCc1ccc2c(n1)[C@@H](c1ccc(OC)cc1C[C@H](C)C(=O)O)[C@H](C(=O)O)[C@H]2c1ccc2c(c1)OCO2`: the outcome was inactive.

As for `CN(C)[C@@H]1C(=O)C(C(=O)NCN2CCCC2)=C(O)[C@@]2(O)C(=O)C3=C(O)c4c(O)cccc4[C@@](C)(O)C3C[C@@H]12` (stereo partly drawn), the result was inactive.

As to `NS(=O)(=O)Cc1noc2ccccc12`, the result was inactive.

For the compound `CN(C)C(=O)Oc1ccc[n+](C)c1`, the call was inactive.

For the compound `CCOC(=O)C1=NOC(c2ccccc2)(c2ccccc2)C1`, the call was inactive.

On to `CC(=O)C1CCCCC1=O` (stereo not drawn), for which the outcome was inactive.

For the compound `CCC1C(=O)OCC1Cc1cncn1C` (stereo not drawn), the outcome was inactive.

Turning to `O=S(=O)(O)c1cc(O)c(O)c(S(=O)(=O)O)c1`, the call was inactive.

`CCOc1ccccc1OCC`: the call was inactive.

For the compound `CCCCCC(=O)OCCc1ccccc1`, the result was inactive.

On to `CN(C)CCCN(C)CCCN(C)C`, for which the result was inactive.

As to `COc1ccc2cc1Oc1cc3c(cc1OC)CC[N+](C)(C)[C@H]3Cc1ccc(cc1)Oc1c(OC)c(OC)cc3c1[C@@H](C2)[N+](C)(C)CC3`, the compound was called inactive.

`CCCCCC(C)N` (stereo not drawn): the result was inactive.

Turning to `CCN[C@@H]1C[C@H](N)[C@@H](OC2OC(CN)=CCC2N)[C@H](O)[C@H]1O[C@H]1OC[C@](C)(O)[C@H](NC)[C@H]1O` (stereo partly drawn), the viability change, negative = cytotoxic was -2.08% [at 0.756 µM].

`O=[N+]([O-])c1ccc(/C=N\O)o1`: the call was inactive.

Consider `CCN(Cc1ccccc1)c1ccccc1`, for which the result was inactive.

Consider `CN(C)CCN(C)CCN(C)C`, for which the outcome was inactive.

In the case of `CCN[C@H]1C[C@H](C)S(=O)(=O)c2sc(S(N)(=O)=O)cc21`, the call was inactive.

Regarding `O=C(CO)[C@@H](O)[C@H](O)[C@@H](O)CO`, the result was inactive.

Another assay is described as follows: qHTS assay for small molecule activators of the heat shock response signaling pathway - cell viability counter screen (AID 743209; active = well fitted cell-killing curve with a large enough effect in the repeat runs; also: nearly all actives have a fitted effect of over 50% in size). Particulars: HSE-bla HeLa viability, CellTiter-Glo luminescence, 5 h; series mostly up to 62.6 µM. The procedure, abridged: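 Cytotoxicity counter screen run in parallel with the HSE beta-lactamase reporter, using the same wells. HeLa HSE-bla cells received compound for 5 h at 37 C; ATP-based CellTiter-Glo luminescence was measured after 30 min at room temperature.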
`O=Cc1cccc(Br)c1`: the compound was classed as inactive.

In the case of `CC[N+](C)(CC)CCOC(=O)C1c2ccccc2Oc2ccccc21`, the call was inactive.

In the case of `CC(=O)NC(=O)c1ccccc1O`, the compound was classed as inactive.

On to `CCCCCCCC1CCCC1=O` (stereo not drawn), for which the outcome was inactive.

For `[Ca+2]`, the outcome was inactive.

With `CC(CO)(CO)[N+](=O)[O-]`, the result was inactive.

In the case of `CCCc1ncc(C[n+]2ccccc2C)c(N)n1`, the result was inactive.

`CN1CC(=O)N/C1=N/C(=O)Nc1cccc(Cl)c1`: the outcome was inactive.

For `CC(C)(C)C(=O)Oc1ccc(S(=O)(=O)Nc2ccccc2C(=O)NCC(=O)O)cc1`, the outcome was inactive.

Consider `Cc1ccc(-c2ncc(Cl)cc2-c2ccc(S(C)(=O)=O)cc2)cn1`, for which the outcome was inactive.

In the case of `CCCCN1C=CN(C)C1`, the compound was called inactive.

`NC(CCC(=O)O)C(=O)O` (stereo not drawn): the call was inactive.

On to `CC(CC=O)CC(C)(C)C` (stereo not drawn), for which the compound was called inactive.

With `C[N+]1(C)[C@@H]2CC(OC(=O)[C@H](CO)c3ccccc3)C[C@H]1[C@@H]1O[C@@H]12` (stereo partly drawn), the result was inactive.

`CC(=O)c1ccc2ccccc2c1`: the result was inactive.

`CCCCc1ccc2c(n1)[C@@H](c1ccc(OC)cc1C[C@H](C)C(=O)O)[C@H](C(=O)O)[C@H]2c1ccc2c(c1)OCO2`: the compound was called inactive.

Take `CN(C)[C@@H]1C(=O)C(C(=O)NCN2CCCC2)=C(O)[C@@]2(O)C(=O)C3=C(O)c4c(O)cccc4[C@@](C)(O)C3C[C@@H]12` (stereo partly drawn): the compound was classed as inactive.

Turning to `NS(=O)(=O)Cc1noc2ccccc12`, the outcome was inactive.

Take `CN(C)C(=O)Oc1ccc[n+](C)c1`: the compound was called inactive.

In the case of `CCOC(=O)C1=NOC(c2ccccc2)(c2ccccc2)C1`, the result was inactive.

`CC/C=C\CCOC(C)OCC` (stereo not drawn): the result was inactive.

In the case of `CC(=O)C1CCCCC1=O` (stereo not drawn), the call was inactive.

`CCC1C(=O)OCC1Cc1cncn1C` (stereo not drawn): the outcome was inactive.

With `O=S(=O)(O)c1cc(O)c(O)c(S(=O)(=O)O)c1`, the outcome was inactive.

For `CCCCCC(=O)OCCc1ccccc1`, the result was inactive.

With `COc1ccc2cc1Oc1cc3c(cc1OC)CC[N+](C)(C)[C@H]3Cc1ccc(cc1)Oc1c(OC)c(OC)cc3c1[C@@H](C2)[N+](C)(C)CC3`, the compound was called inactive.

As for `CCN[C@@H]1C[C@H](N)[C@@H](OC2OC(CN)=CCC2N)[C@H](O)[C@H]1O[C@H]1OC[C@](C)(O)[C@H](NC)[C@H]1O` (stereo partly drawn), the activity change, negative = cytotoxicity was 9.84% [at 0.55 µM].

Consider `O=[N+]([O-])c1ccc(/C=N\O)o1`, for which the result was inactive.

Consider `CCN(Cc1ccccc1)c1ccccc1`, for which the compound was classed as inactive.

Take `CCN[C@H]1C[C@H](C)S(=O)(=O)c2sc(S(N)(=O)=O)cc21`: the compound was called inactive.

For `O=C(CO)[C@@H](O)[C@H](O)[C@@H](O)CO`, the compound was called inactive.
